# Hits are enriched below; roughly 4.8% of the tested compounds scored in any of these assays.
# DAX1 inh-1: inhibitors of DAX1 repression of SF-1 activated StAR promoter | HEK293T StAR-luciferase reporter, SF-1/DAX-1 repression relief | 370,000 compounds, 1.1% hits | AID 652010 | inhibition, % at 6.8 µM;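 active = inhibition above the mean over all tested compounds plus 3 SD, cut at about 3.6% in these data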;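 note: 0% = DAX-1 cells with DMSO and 100% = cells lacking DAX-1 with DMSO; higher inhibition means more luminescence from relief of DAX-1 repression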
# hcDAF12 agonist: H. contortus DAF-12 activation, primary screen; HEK293 hcDAF-12 lit1-tk-luc reporter, luminescence; 0% DMSO, 100% Δ7-dafachronic acid; activation, % at 6.8 µM; 370,000 compounds, 1.4% hits; AID 652067;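 active = activation above the mean of all tested compounds plus 3 SD, cut at about 5.5% in these data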;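 note: 100% = response to 3 µM Δ7-dafachronic acid high control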
# hgDAF12 agonist: agonists of H. glycines DAF-12 nuclear receptor; HEK293 GAL4-hgDAF12 UAS-luciferase reporter, agonist luminescence; normalized to butyrate control; activation, % at 6.8 µM; 370,000 compounds, 1.8% hits;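 active = activation above a cutoff set at the mean of all screened compounds plus 3 SD, cut at about 10% in these data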;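 note: 0% = DMSO wells and 100% = sodium butyrate wells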
# DAX1 inh-2: inhibits human nuclear receptor DAX1 | HEK293 Gal4-DAX1 luciferase reporter, luminescence | inhibition, % at 6.75 µM | 340,000 compounds, 0.99% hits | P51843;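 active = inhibition above the mean over all tested compounds plus 3 SD, cut at about 4.2% in these data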;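 note: 0% = DAX1-transfected cells with DMSO and 100% = empty-vector control cells with DMSO; inhibition shows as a rise in luminescence from relieved DAX1 repression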
# Target sequence (P51843 207-470 limits assumed): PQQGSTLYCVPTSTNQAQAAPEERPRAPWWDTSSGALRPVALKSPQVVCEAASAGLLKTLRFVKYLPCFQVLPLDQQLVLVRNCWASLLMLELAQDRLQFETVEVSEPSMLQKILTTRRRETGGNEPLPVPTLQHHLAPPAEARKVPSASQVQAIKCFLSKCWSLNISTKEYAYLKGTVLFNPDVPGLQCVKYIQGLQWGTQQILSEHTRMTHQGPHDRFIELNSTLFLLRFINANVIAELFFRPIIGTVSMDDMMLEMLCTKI
# ssDAF-12 act: activators of S. stercoralis DAF-12 nuclear receptor; HEK293 ssDAF-12/GRIP1 lit1-tk-luc reporter, luminescence; % of 3 µM dafachronic acid response; activation, % at 6.8 µM; 370,000 compounds, 1% hits;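 active = activation above the mean over all tested compounds plus 3 SD, cut at about 0.9% in these data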;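 note: 0% = DMSO-only wells and 100% = 3 µM delta7-dafachronic acid wells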
# SMARCA2 activ: SMARCA2 function activation, primary screen; activation, % at 9.1 µM; MG213 cells, MMTV-luciferase reporter, dexamethasone, overnight; 370,000 compounds, 1% hits; in the data active = activation above about 7.8%;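 note: 0% = vehicle wells and 100% = reference activator wells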
# DAX1 inh confirm: NR0B1 (human) inhibition, confirmation. AID 652134. shares compounds with DAX1 inh-1. HEK293T StAR-promoter luciferase reporter, SF-1/DAX-1 repression. 2,400 compounds, 87% hits. inhibition, % at 6.8 µM;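 active = inhibition above the average of every tested compound plus 3 SD, cut at about 3.8% in these data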;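 note: 0% = DAX-1 cells with DMSO and 100% = no DAX-1 control cells with DMSO; active compounds raise luminescence by relieving repression of the StAR reporter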
# SF1 AF2mut Luc: nonselective inhibitor or artifact in SF-1 mutant DAX1 counter-screen; 2,400 compounds, 78% hits; shares compounds with DAX1 inh-1; HEK293 StAR-luciferase, SF-1 AF2 mutant, luminescence; inhibition, % at 6.8 µM;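 active = inhibition above the mean of all tested compounds plus 3 SD, cut at about 3% in these data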;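 note: 0% = DAX-1 transfected cells with DMSO and 100% = cells without DAX-1 with DMSO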
# SMARCA2 conf: SMARCA2 activation, confirmation screen | shares compounds with SMARCA2 activ | MG213 cells, MMTV-luciferase with dexamethasone, luminescence, overnight; MG213 cells expressing E1A, Rb sequestered; DMSO wells 0%, reference activator 100% | activation, % at 9.1 µM | 3,500 compounds, 30% hits | AID 652260;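 active = activation above its plate's cutoff, the mean activation of tested wells plus 3 SD, cut at about 7.9% in these data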
# GAL4-VP16 Luc: activates GAL4-VP16 luciferase, flagging SMARCA2 activator hits; shares compounds with SMARCA2 activ; activation, % at 9.1 µM; HEK293 GAL4-VP16 pG5luc reporter, luciferase luminescence; scaled: DMSO wells 0%, SAHA wells 100%; 3,500 compounds, 41% hits; AID 686939;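 active = activation above the solvent-only control well mean plus 3 SD, averaged across control plates, cut at about 5.2% in these data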
# LXRb hcDAF ctr: activates human LXR-beta, counter-screen for hcDAF-12 agonists | shares compounds with hcDAF12 agonist | activation, % at 6.8 µM | 3,400 tested, under 10 active | HEK293 Gal4-LXR tk-luc reporter, luminescence, 24 h; normalized: DMSO 0%, positive control 100%;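 active = mean percent activation of the reporter above a cutoff set as the average over tested compounds plus their standard deviation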
# Target sequence (P55055 whole entry, looked up, the tested form may be a part): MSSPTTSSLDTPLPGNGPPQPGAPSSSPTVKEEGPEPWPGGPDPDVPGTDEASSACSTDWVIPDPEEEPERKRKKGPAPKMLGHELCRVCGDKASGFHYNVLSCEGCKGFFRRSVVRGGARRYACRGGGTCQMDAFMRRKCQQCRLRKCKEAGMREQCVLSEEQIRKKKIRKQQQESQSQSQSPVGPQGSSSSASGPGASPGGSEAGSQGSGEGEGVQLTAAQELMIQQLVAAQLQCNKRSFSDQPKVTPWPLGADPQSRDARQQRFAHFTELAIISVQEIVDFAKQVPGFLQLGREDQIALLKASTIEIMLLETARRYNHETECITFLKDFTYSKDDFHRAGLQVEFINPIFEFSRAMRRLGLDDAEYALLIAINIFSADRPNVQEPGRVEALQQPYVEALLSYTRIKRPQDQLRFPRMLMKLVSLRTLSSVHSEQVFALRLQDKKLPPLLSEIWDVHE
# hcDAF12 conf: hcDAF-12 agonism, confirmation assay. HEK293 hcDAF-12 lit1-tk-luc reporter, luminescence; % of Δ7-dafachronic acid response. activation, % at 6.8 µM. shares compounds with hcDAF12 agonist. 3,400 compounds, 61% hits;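 active = mean activation across triplicate tests above the threshold derived from the earlier primary screen, cut at about 5.5% in these data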;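 note: 0% = DMSO only wells and 100% = 3 µM Δ7-dafachronic acid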
# hgDAF12 ag: hgDAF-12 agonism, confirmation assay; shares compounds with hgDAF12 agonist; HEK293 GAL4-hgDAF12 luciferase reporter, agonist mode; percent of butyrate response; activation, % at 6.8 µM; 3,300 compounds, 80% hits; AID 743050;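 active = mean activation over triplicate wells above the hit cutoff derived from the earlier primary screen, cut at about 11% in these data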;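 note: 0% = DMSO low control and 100% = 2 mM sodium butyrate high control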
# LXR ag 2: activates human LXR-beta, counter-screen for DAF-12 agonists | shares compounds with hgDAF12 agonist | HEK293 Gal4-LXR luciferase reporter, 24 h | activation, % at 6.8 µM | 3,300 tested, under 10 active | AID 743051;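 active = mean activation of the triplicate above a set limit carried over from the primary screen, none filed active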
# The depositor's hits bear a star; / = no result given.
SMILES,DAX1 inh-1,hcDAF12 agonist,hgDAF12 agonist,DAX1 inh-2,ssDAF-12 act,SMARCA2 activ,DAX1 inh confirm,SF1 AF2mut Luc,hgDAF12 ag,LXR ag 2,others
Cc1ccc(N/N=C(\C#N)C(=N)N2CCCCCC2)cc1,10.2*,11.5*,19.4*,1.9,2.0*,8.3*,16.1*,6.8*,23.3*,1.1,SMARCA2 conf=11.6*;GAL4-VP16 Luc=13.6*;LXRb hcDAF ctr=1.5;hcDAF12 conf=9.7*
CCCc1cc(C(=O)OC)c(NC(=O)CCC(=O)O)s1,0.2,-1.4,-2.1,-3.1,-1.2,-1.9,/,/,/,/,
O=c1cc(-c2ccc(F)cc2)oc2ccccc12,0.6,1.5,8.7,1.7,-0.1,5.2,/,/,/,/,
CCn1cnc2cc(NCc3nc4ccccc4n3C)ccc21,5.9*,14.8*,18.4*,-0.3,1.1*,0.7,10.3*,4.8*,12.7*,0.9,LXRb hcDAF ctr=1.4;hcDAF12 conf=7.5*
Cc1nc(N)sc1C(=O)Nc1ccccc1,1.7,4.6,8.3,2.5,0.2,-0.9,/,/,/,/,
O=C(c1cnn(-c2ccccc2)c1)c1ccccc1O,6.1*,7.9*,22.9*,0.4,0.7,0.6,13.2*,7.9*,19.5*,0.9,LXRb hcDAF ctr=1.4;hcDAF12 conf=7.1*
COc1cccc(C(=O)Nc2ccc3c(C)cc(=O)oc3c2)c1,16.8*,6.1*,13.4*,1.4,1.0*,12.9*,14.4*,10.2*,21.1*,0.9,SMARCA2 conf=10.9*;GAL4-VP16 Luc=13.7*
CC(C)C[C@H]1CN=C(Nc2ccccc2)N1CC1CCCC1,-0.2,-0.8,-2.8,0.3,-0.9,1.3,/,/,/,/,
CCn1cc(CN2CCC(n3nccc3NC(=O)CCOc3ccccc3)CC2)cn1,-2.0,-2.8,-2.6,0.1,-1.3,-1.4,/,/,/,/,
Cc1ccnc(NC(=O)CCNC(=O)c2ccc(Br)cc2)c1,2.1,0.7,4.3,-1.2,0.4,2.2,/,/,/,/,
CCOc1ccc2cc(C3CC(c4ccco4)=NN3S(C)(=O)=O)c(Cl)nc2c1 (configuration not stated),-0.8,-1.2,-4.0,-0.1,-1.2,-2.3,/,/,/,/,
CC1C(=O)NN=C1C(=O)N/N=C/c1ccco1 (configuration not stated),0.0,0.6,0.8,1.3,-0.8,-3.9,/,/,/,/,
CSCCC(=O)N1CCC(n2nccc2NC(=O)c2ccc3c(c2)OCO3)CC1,6.3*,2.1,23.1*,2.9,0.4,1.5,6.3*,5.7*,16.5*,0.4,
Cc1ccc(/C=C2\C(=O)Nc3ccccc32)o1,-0.3,5.2,2.1,0.7,0.3,0.5,/,/,/,/,
Cc1cc(O)ccc1Nc1nc(-c2cccs2)cs1,5.5*,5.3,16.8*,0.5,1.0*,2.9,9.3*,4.7*,20.9*,0.9,
Cc1ccc(N(Cc2cc(=O)[nH]c3ccccc23)C(=O)C(C)C)cc1,0.6,1.4,7.7,4.0,-0.5,-3.7,/,/,/,/,
O=C(Cc1c(C(=O)O)[nH]c2ccccc12)NCCN1CCN(c2cccc(Cl)c2)CC1,0.0,-1.4,1.5,-0.1,-1.4,0.7,/,/,/,/,
COc1ccc(OC)c2sc(NNC(=O)COc3ccccc3)nc12,1.6,-1.5,1.5,-1.5,-0.9,-0.6,/,/,/,/,
O=C(Nc1ncccc1O)c1ccc2c(c1)OCCO2,32.7*,7.2*,60.2*,8.1*,1.3*,1.4,41.8*,21.8*,57.5*,0.8,LXRb hcDAF ctr=1.8;hcDAF12 conf=4.0
O=C(Nc1nnc(CCc2ccccc2)s1)c1cccc(F)c1,0.3,0.7,3.2,1.9,-0.6,1.1,/,/,/,/,
COc1cc(O)cc(/C=C/c2ccccc2)c1,4.6*,4.0,15.2*,2.1,-0.4,3.7,9.3*,5.5*,16.2*,0.7,
CCCC(=O)N1CCCC(c2cc(C(=O)Nc3ccc4c(c3)OCO4)no2)C1 (configuration not stated),4.7*,2.5,18.0*,/,-0.5,0.3,4.4*,2.3,12.7*,0.6,
CCOc1ccc2oc(C(=O)Nc3cc(C)ccn3)c(C)c2c1,13.1*,2.7,13.6*,2.5,0.0,1.0,11.0*,5.0*,17.2*,0.9,
Cc1nc(C)c(-c2csc(Nc3ccc(O)cc3C)n2)s1,-0.7,-3.1,-2.8,-0.2,-1.4,3.2,/,/,/,/,
c1ccc2sc(NN=C3CCCCCC3)nc2c1,5.2*,12.4*,13.4*,0.6,0.8,-0.3,5.4*,0.8,6.1,0.8,LXRb hcDAF ctr=1.8;hcDAF12 conf=10.8*
O=C(O)c1ccccc1-c1ccccc1C(=O)Nc1ccccc1-c1ccccc1,0.1,0.5,-0.7,-0.3,-1.0,-0.2,/,/,/,/,
COc1ccc(C(=O)Nc2ccc3c(c2)OCCO3)cc1,4.7*,5.8*,15.2*,-1.3,1.4*,8.0*,14.5*,5.2*,15.2*,0.8,SMARCA2 conf=4.8;GAL4-VP16 Luc=10.0*
O=C(Nc1ccc(-c2nc3cccnc3s2)cc1)c1ccco1,8.9*,6.4*,19.3*,0.9,2.0*,8.2*,16.7*,8.4*,18.3*,1.2,SMARCA2 conf=3.6;GAL4-VP16 Luc=10.1*
COc1ccc(NC(=O)Cc2nc3ccccc3[nH]2)cc1,1.5,0.7,-7.4,-0.3,-0.4,-1.3,/,/,/,/,
